For ten compounds, composite z-score results are on record in PubChem BioAssay.

A short description of the assay: probe aLefty1 binding on compound microarray – biochemical, small-molecule microarray, 635/667 nm fluorescence, primary screen (AID 1153).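 Also: score merges spot fluorescence with signal-to-noise ratio from the scanned slide images.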 Conditions: higher = more signal.
`CCOC(=O)CCN1C(=O)[C@H]2[C@H]3[C@H](O)[C@H](O)CC(=NOCC=C(C)CCC=C(C)C)[C@H]3CC[C@H]2C1=O` returned a composite z-score of 0.148.
The value for `CCOC(=O)[C@H](Cc1ccccc1)NC(=O)CCC1CC(OC(=O)NCc2cccc3ccccc23)CC2(CCCC(COC(=O)NCCOc3ccccc3)O2)O1` (stereo not given in full) was -0.0094.
The value for `CCOC(=O)[C@H](CC(C)C)NC(=O)CCC1CC(OC(=O)NCCc2ccc(F)cc2)CC2(CCCC(COC(=O)NCCCN3CCCC3=O)O2)O1` (stereo not given in full) was -0.28; that for `CC(=O)OC[C@H]1O[C@H](CC=NOC(C)CN2CCCCc3nc(C)c(C)cc32)C=C[C@@H]1OC(C)=O` (stereo not given in full) was 0.589.
Take `C#CCCCON=C1[C@H]2CCn3c(=O)n([C@@H](CC)c4ccccc4)c(=O)n3[C@H]2[C@H](O)[C@@H]2O[C@H]12`: the composite z-score is -0.101.
Regarding `CO[C@H]1C[C@@H]2C[C@H](O)CC(CC(=O)O[C@@H](C=CCC(C)C)C[C@@H]3CC[C@H](C)[C@@H](C1)O3)O2`, the composite z-score is -0.104.
The value for `C=CC[C@@H]1C=C[C@H](ON=C[C@@H](NS(=O)(=O)c2ccc(C)cc2)[C@H](C)C=CCC(=O)OC)[C@@H](CO)O1` was -0.191; that for `CO[C@H]1COC(=O)CCC[C@H](C)[C@@H](OC)COC(=O)CC=C[C@@H]1C` was -0.17.
The same measure for `O=C(NN=C1C[C@@H](O)[C@@H](O)[C@@H]2[C@@H]3C(=O)N(Cc4ccccc4)C(=O)[C@@H]3CC[C@H]12)OCc1ccccc1`: -0.279; for `CCOC(=O)[C@H](CC(C)C)NC(=O)CCC1CC(OC(=O)NCCc2ccc(F)cc2)CC2(CCCC(COC(=O)NCc3cccc4ccccc34)O2)O1` (stereo not given in full): -0.147.
